# Screening results from PubChem BioAssay.
# Pf growth 96h = Primary qHTS for delayed death inhibitors of the malarial parasite plastid, 96 hour incubation; Potency, µM (top dose mostly 28.7 µM), actives largely listed as inhibitors; AID 504834, 2011; P. falciparum luciferase reporter growth, 96 h; actives 6.9% (n = 320,000)
#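 P. falciparum expressing integrated firefly luciferase grown in erythrocytes (2% hematocrit, 0.05% parasitemia final) with compounds for 96 hours at 37 C, 5% CO2. Growth inhibition read as loss of luminescence after adding luciferase detection reagent.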
# NS1 inh = qHTS Assay for Inhibitors of Influenza NS1 Protein Function. AID 2326, 2010. Potency, µM (titrated, usually from 46.1 µM). actives 0.4% (n = 270,000); calls by dose curve; also: actives are rising curves; nearly all actives have a fitted effect of over 50% in size
#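 In this qHTS, NS1 from influenza A is expressed in budding yeast, where it slows growth. Cells are switched from glucose to 2% galactose medium (pH 6.0, -URA), treated with compound, and growth recovery is read at OD600.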
# Pf growth 48h = Primary qHTS for delayed death inhibitors of the malarial parasite plastid, 48 hour incubation; Potency, µM (doses to about 28.7 µM), most hits filed as inhibitors; actives 5.9% (n = 310,000); P. falciparum luciferase growth in erythrocytes, 48 h
#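 Here the parasites carry a stable luciferase gene and grow inside erythrocytes in Albumax-based RPMI medium with compound for one erythrocytic cycle. Activity is scored as loss of luminescent signal.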
# SARS PLpro yeast = qHTS of Yeast-based Assay for SARS-CoV PLP | actives 0.19% (n = 330,000) | Potency, µM (highest dose often 32.9 µM), hits mostly activators | AID 485353, 2010 | S. cerevisiae expressing SARS-CoV PLpro, growth rescue; calls by dose curve; also: nearly all actives have a fitted effect of over 55% in size
# Shiga toxin inh = A qHTS for Small Molecule Inhibitors of Shiga Toxin; Vero cells, Shiga toxin protein synthesis inhibition reporter; actives 9.2% (n = 290,000); inhibition, % at 38.7 µM; AID 2315, 2010; in the data active = inhibition mostly above about 28%, no sharp cut-off; inactive = mostly below about 43%
# CHX counter = Cycloheximide Counterscreen for Small Molecule Inhibitors of Shiga Toxin | cell reporter, cycloheximide protein synthesis inhibition counterscreen | max response, % | actives 12% (n = 300,000) | AID 2314, 2010; in the data active = max response mostly above about 13%, no sharp cut-off; inactive = mostly below about 14%; also: read at 38.3 µM for the half of the compounds with a filed dose
# Numbers stand for hits; - = inactive; ? = inconclusive; . = not tested or not shown. Sampled rows, rich in hits. Any-hit rate of the full collection: about 21%. Unless noted, calls follow the shape of the dose curve; as a rule, active = well fitted inhibition curve with a large enough effect; inconclusive = small, poorly fitted or top-dose-only effect, or another doubt; inactive = no such curve, though single readings can be large or run the other way.
SMILES,Pf growth 96h,NS1 inh,Pf growth 48h,SARS PLpro yeast,Shiga toxin inh,CHX counter
COc1ccc(OC)c(-n2c(SCC(=O)Nc3cc(C)on3)nnc2-c2c[nH]c3ccccc23)c1,4.7µM,-,.,-,-,-
Cn1c(CNc2nc3ccccc3n2CCN2CCCCC2)nc2ccccc21,2.6µM,-,12µM,-,-,-
COCCNC(C(=O)Nc1ccc(C)cc1[N+](=O)[O-])c1ccccc1 (stereo not drawn),-,.,-,-,-,27.8
CC(=O)NC(Cc1ccc(N(CCCl)CCCl)cc1)C(=O)O (stereo not drawn),?,-,-,-,-,-
Cc1ccc(C)c(CS(=O)(=O)c2cn(CC(=O)N3CCC(C)CC3)c3ccccc23)c1,5.2µM,-,?,-,-,-
CC(C)N(C)CCOC(=O)c1ccc2c(c1)OCCO2,-,-,-,-,-,16.0
O=C(c1ccc(F)cc1)C1CCN(CCn2c(=S)[nH]c3ccccc3c2=O)CC1,4.26µM,.,3.79µM,-,-,-
CCc1cccc2c(C(=O)CCl)c[nH]c12,?,-,-,13µM,-,-
Clc1ccc(-c2c(C3=NCCCN3)nnn2-c2ccc(Cl)cc2)cc1,?,-,?,-,-,-
O=C(NCc1ccc(F)cc1)Nc1ccccc1,-,-,-,-,79,37
O=C(CCSc1nc2ccccc2o1)Nc1ccccc1,-,-,-,-,-,-
S=c1[nH]nc(C2(c3ccccc3)CCCC2)o1,-,-,-,-,-,-
COc1cccc(-c2ccnc3[nH]n(-c4ccccc4)c(=O)c23)c1,-,-,-,-,-,-
CCN(CC)CCn1c(NCc2nc3ccccc3n2Cc2ccccc2)nc2ccccc21,3.7µM,-,.,-,-,-
CCc1cccc2c(C(=O)CN3C(=O)NC4(CCCCC4)C3=O)c[nH]c12,.,.,.,-,.,.
CCCCCc1c(C)nc(NCc2ccccc2)[nH]c1=O,.,-,2.08µM,-,-,-
O=C(CN1CC(c2ccccc2)CC1=O)NCc1ccc(F)cc1 (stereo not drawn),4.1µM,-,-,-,-,-
CN(CC(=O)Nc1ccc(F)cc1)CC(=O)N1CCCCCC1,?,.,-,-,.,.
COC(=O)Cc1ccc(NC(=S)N2CCCC(C)C2)cc1 (stereo not drawn),-,-,-,-,-,40.6
O=C(CSCc1cccc(Br)c1)N/N=C/c1ccc2c(c1)OCO2,-,-,-,-,-,-
O=C(CN1C(=O)S/C(=C\C=C\c2ccccc2)C1=O)Nc1cccc(O)c1,-,-,?,-,38.0,33.6
Cc1cc(SCC(=O)c2ccc(Br)cc2)cc(C)[o+]1,.,-,.,.,.,.
O=C(O)CC1=C(Nc2ccccc2)C(=O)N(c2ccccc2)C1c1ccc(F)cc1 (stereo not drawn),-,-,-,-,99,52
COc1cc(OC)c(OC)cc1/C=N/NC(=O)CSc1ccccc1F,-,-,-,-,-,-
COC(=O)c1ccc(CSc2nnc(-c3ccncc3)n2Cc2ccccc2)o1,-,-,-,-,-,-
SMILES,Pf growth 96h,NS1 inh,Pf growth 48h,SARS PLpro yeast,Shiga toxin inh,CHX counter
CCc1ccc(C2C(C(=O)O)c3ccccc3C(=O)N2C)cc1 (stereo not drawn),.,-,-,-,-,-
O=C(/C=C/c1ccccc1)C1C(=O)c2ccccc2C1=O,-,-,-,-,42,33
CCC(C)NC(=O)c1c(N)n(CC2CCCO2)c2nc3ccccc3nc12 (stereo not drawn),13.1µM,-,11.7µM,-,-,-
CC(=O)O[C@H]1C(=O)[C@@]2(C)[C@H]([C@H](OC(=O)c3ccccc3)[C@]3(O)C[C@H](OC(=O)[C@H](O)[C@@H](NC(=O)c4ccccc4)c4ccccc4)C(C)=C1C3(C)C)[C@]1(OC(C)=O)CO[C@@H]1C[C@@H]2O,0.059µM,.,0.074µM,-,.,.
C=CCn1c(SCc2ccccc2Cl)nnc1-c1sc2nc(C)cc(C)c2c1N,?,-,11.7µM,-,-,-
COc1cc(C(=S)N2CCN(C(c3ccccc3)c3ccccc3)CC2)cc(OC)c1O,-,-,?,-,-,-
CCOc1ccc(NC(=O)CSc2nccn2C)cc1,-,-,-,-,48.2,41.8
